These results are taken from PubChem BioAssay (NCATS).

Several values for one entry are separate records, joined by “and”; a condition that tells them apart may be missing. Equal values may be shown once. Records with an inconclusive call do not appear. More than one record can exist for a structure, and the calls need not agree. Activity calls are given as the source filed them. Unless noted, calls come from the whole dose curve; as a rule, active = well fitted curve in the direction sought with a large enough effect; inconclusive = small, poorly fitted or top-dose-only effect, or another doubt; inactive = no such curve, though single readings can be large; an effect the other way counts as inactive or inconclusive.

The target in assay [1] is Arylsulfatase A (Homo sapiens) (UniProt P15289). The assay can be described thus: qHTS screen for enhancers of Arylsulfatase A (ASA1): LOPAC Validation Assay (AID 720538). Note: potency is the fitted concentration of half-maximal effect. In a few lines: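 Cell-based enhancement test: residual ASA activity in SV40-transformed I179S patient fibroblasts is measured by pNCS turnover (0.5mM final, 14h, room temperature) following 48h compound incubation; higher fluorescence indicates activation.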
Background: qHTS replaces the single test concentration by a dilution series.

The nature of assay [2]: qHTS for compounds that reverse cellular toxicity of Amyloid beta (A-beta) peptide in yeast: LOPAC Validation Assay (AID 720559).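 Note: plate controls were DMSO for no effect and equimolar ferric chloride plus clioquinol rescue for full effect.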 In a few lines:
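Here, A-beta-toxic yeast grow with test compounds at 30 C for 48 hr before optical density at 600 nm is recorded; data are normalized against DMSO and the FeCl3-clioquinol control.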

Assay [3] in a line: qHTS for Activators of Parkin Expression: LOPAC Validation Assay (NLuc Reporter) (AID 720572;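 note: 0% = DMSO and 100% = positive control compound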). In outline:
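Parkin promoter-driven FLuc/NLuc neuronal reporter cells; 24 h plating, 7-pt dose response, 24 h at 37 C/5% CO2; FLuc then NanoLuc reagent, 10 min each, luminescence; DMSO/positive control normalized.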

The nature of assay [4]: qHTS for Activators of Parkin Expression: LOPAC Validation Assay (FLuc Reporter) (AID 720573;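 note: 0% = DMSO and 100% = positive control compounds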). In outline:
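Readout is FLuc luminescence from neuronal reporter cells (Parkin promoter, FLuc plus NLuc) after 24 h compound exposure in dose response. Values normalized to neutral DMSO and positive-control compounds.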

For assay [5], the target named is T1, Hexokinase-4 (Homo sapiens) + Glucokinase regulatory protein (Homo sapiens) (UniProt P35557+Q14397). Put plainly: qHTS assay for inhibitors of recombinant human GCK-GKRP interaction: Diaphorase-coupled assay (AID 743205). In a few lines:
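Signal derives from resorufin generated by diaphorase, linked to GCK turnover of glucose (5 mM) and ATP (0.4 mM). Enzyme complex was added after a 20-minute compound preincubation and monitored for 30 minutes.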

The target in assay [6] is T1, Hexokinase-4 (Homo sapiens) + Glucokinase regulatory protein (Homo sapiens). Put plainly: qHTS assay for inhibitors of recombinant human GCK-GKRP interaction: ADP-Glo assay (AID 743206).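 Note: plate controls were DMSO plus enzyme for no effect and no enzyme for full effect.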 In a few lines: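 GST-GCK and FLAG-GKRP (15 nM each in the dispensed mix, with 2 uM S6P) react with 0.4 mM ATP and 5 mM glucose (final) in Hepes pH 7.6 for 60 min at room temperature. ADP is measured by ADP-Glo luminescence.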

The target is the same in assay [7]. Put plainly: qHTS assay for inhibitors of recombinant human GCK-GKRP interaction: HTRF assay (AID 743207).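 Note: 0% = DMSO with GCK present and -100% = DMSO wells lacking GCK.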 In outline:
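Titration screening format: recombinant GST-GCK and FLAG-GKRP at 5 nM, S6P at 2 uM, labelled anti-tag antibodies, 60 min at RT, dual-wavelength HTRF readout.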

The nature of assay [8]: qHTS Assay for Identifying Gametocytocidal Compounds (AID 743244).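 For max response: % is set by controls: 0 for no effect and ±100 for the full control effect; actives lower the fluorescent signal which means gametocytes are killed.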 Note: potency is the fitted concentration of half-maximal effect. To be noted: P. falciparum 3D7 stage III-V gametocytes, alamarBlue, 72 h; max response: stronger effect = lower value. In outline: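 3D7 gametocytes, stages III–V, 20,000/well; cpd 72 h, 37 °C/5% CO2; + alamarBlue 24 h; fluor. Ex 525/Em 598.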
Assay [9] concerns the target Peroxisome proliferator-activated receptor alpha (Homo sapiens) (UniProt Q07869). The assay can be described thus: qHTS assay for small molecule agonists of the peroxisome proliferator-activated receptor alpha (PPARalpha) signaling pathway (AID 651778). Note: % of control where 0% means no effect. The note with it: PathHunter PPARalpha complementation, chemiluminescence, 6 h; stronger effect = higher value. In a few lines:
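Chemiluminescence from complemented enzyme reported PPARalpha activation in cells after 6 hr of compound treatment at 37 C. The detection reagent was incubated for 60 min at room temperature, and compounds were scored as agonists.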

Assay [10] in a line: qHTS assay for small molecule agonists of the antioxidant response element (ARE) signaling pathway measured by Nrf2-dependant transcriptional activity (AID 720636; active = well fitted curve in the direction sought with a large enough effect in the repeat runs; an effect the other way counts as inactive or inconclusive;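 note: HepG2 cells with an ARE-driven luciferase reporter; % of control where 0% means no effect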). In a few lines: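 First, ARE-luc HepG2 cells attached for 6 hr at 37 C in 1% dialyzed FBS medium. Next, compound or DMSO was added and incubated 16 hr. Finally, ONE-Glo reagent was added and luminescence measured after 30 min.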

Assay [11] is described as follows: qHTS assay for small molecule agonists of the antioxidant response element (ARE) signaling pathway measured by Nrf2-dependant transcriptional activity - cell viability counter screen (AID 720653; active = well fitted curve in the direction sought with a large enough effect in the repeat runs; an effect the other way counts as inactive or inconclusive; note: % is set by controls: 0 for no effect and ±100 for the full control effect). To be noted: ARE-bla HepG2 viability, CellTiter-Glo ATP luminescence, 16 h; max response: stronger effect = lower value. In outline: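 Cytotoxicity counter screen: intracellular ATP quantified by CellTiter-Glo luminescence in the same ARE-bla HepG2 plates, after 16 h compound exposure and a 2 h beta-lactamase substrate step.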

Assay [12] addresses Tyrosine-protein kinase Yes (Homo sapiens) (UniProt P07947). The assay can be described thus: qHTS for small molecule inhibitors of Yes1 kinase: Primary Screen (AID 686947).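 Note: plate controls were DMSO with enzyme for no effect and no-enzyme DMSO wells for full effect; nearly all actives have a fitted effect of over 60% in size.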 In outline: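 ADP-Glo luminescence readout; final 4 nM Yes1, 0.1 mM ATP, 0.3 mg/mL poly(E4Y), Tris pH 7.5, MgCl2, DTT, Brij-35. 20 min compound preincubation, 60 min reaction at RT. Normalized to DMSO wells with and without enzyme.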

The nature of assay [13]: qHTS for small molecule inhibitors of Yes1 kinase: Counter Assay (AID 686950).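 Note: no kinase present so only ADP-Glo detection of a fixed ADP amount is tested; luminescence from ADP-Glo reporting ADP in a fixed ATP and ADP mixture; series mostly up to about 77 µM; 0% = DMSO wells with ATP plus ADP and -100% = ATP-only wells without ADP.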 In a few lines:
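Luminescence read-out from ADP-Glo quantifies a fixed ADP amount (0.02 mM ADP with 0.08 mM ATP) after 60 min at room temperature; signal is normalized between DMSO wells with ATP/ADP and with 0.1 mM ATP alone.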

T1 sequence (P35557 whole entry, looked up): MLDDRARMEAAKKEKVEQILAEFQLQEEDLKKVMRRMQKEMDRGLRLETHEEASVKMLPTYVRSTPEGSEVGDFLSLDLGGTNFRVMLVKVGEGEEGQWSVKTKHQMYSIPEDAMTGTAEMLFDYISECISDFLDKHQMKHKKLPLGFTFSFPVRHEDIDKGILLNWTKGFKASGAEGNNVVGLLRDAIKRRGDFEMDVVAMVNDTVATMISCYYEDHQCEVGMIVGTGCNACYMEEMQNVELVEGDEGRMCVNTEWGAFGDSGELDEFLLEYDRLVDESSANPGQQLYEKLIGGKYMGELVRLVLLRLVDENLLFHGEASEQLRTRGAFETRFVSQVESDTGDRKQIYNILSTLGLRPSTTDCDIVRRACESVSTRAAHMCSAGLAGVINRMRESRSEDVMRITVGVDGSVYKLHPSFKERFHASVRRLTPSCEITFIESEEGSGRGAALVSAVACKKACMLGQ
T1 sequence (Q14397 whole entry, looked up): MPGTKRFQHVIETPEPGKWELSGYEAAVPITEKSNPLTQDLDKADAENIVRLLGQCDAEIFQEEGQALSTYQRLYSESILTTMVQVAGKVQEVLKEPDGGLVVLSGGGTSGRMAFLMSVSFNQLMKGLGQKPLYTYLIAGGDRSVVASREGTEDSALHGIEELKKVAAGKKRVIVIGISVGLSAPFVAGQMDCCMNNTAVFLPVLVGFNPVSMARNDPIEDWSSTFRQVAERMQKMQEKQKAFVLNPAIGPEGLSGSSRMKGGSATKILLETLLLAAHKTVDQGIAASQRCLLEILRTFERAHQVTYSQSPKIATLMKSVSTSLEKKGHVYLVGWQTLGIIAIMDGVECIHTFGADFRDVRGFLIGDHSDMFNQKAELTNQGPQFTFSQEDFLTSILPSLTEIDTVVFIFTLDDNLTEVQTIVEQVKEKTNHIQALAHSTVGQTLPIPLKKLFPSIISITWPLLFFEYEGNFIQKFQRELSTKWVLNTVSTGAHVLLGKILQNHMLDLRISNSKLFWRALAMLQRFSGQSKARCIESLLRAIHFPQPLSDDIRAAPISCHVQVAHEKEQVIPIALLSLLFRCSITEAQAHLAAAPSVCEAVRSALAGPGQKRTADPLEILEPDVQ
Arylsulfatase A (Homo sapiens), sequence (P15289 whole entry, looked up): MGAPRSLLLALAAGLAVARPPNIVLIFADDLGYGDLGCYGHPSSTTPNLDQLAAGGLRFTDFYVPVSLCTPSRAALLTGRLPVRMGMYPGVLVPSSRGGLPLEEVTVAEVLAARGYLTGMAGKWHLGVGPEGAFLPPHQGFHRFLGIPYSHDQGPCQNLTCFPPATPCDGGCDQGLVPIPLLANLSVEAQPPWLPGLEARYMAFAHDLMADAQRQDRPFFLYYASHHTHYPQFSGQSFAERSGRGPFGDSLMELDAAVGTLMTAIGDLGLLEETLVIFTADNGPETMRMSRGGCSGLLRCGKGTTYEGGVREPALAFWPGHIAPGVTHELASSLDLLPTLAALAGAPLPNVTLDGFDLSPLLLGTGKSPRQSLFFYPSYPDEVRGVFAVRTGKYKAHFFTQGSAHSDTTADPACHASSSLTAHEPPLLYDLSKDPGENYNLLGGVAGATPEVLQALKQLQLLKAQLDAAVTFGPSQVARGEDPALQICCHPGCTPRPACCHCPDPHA
Tyrosine-protein kinase Yes (Homo sapiens), sequence (P07947 whole entry, looked up): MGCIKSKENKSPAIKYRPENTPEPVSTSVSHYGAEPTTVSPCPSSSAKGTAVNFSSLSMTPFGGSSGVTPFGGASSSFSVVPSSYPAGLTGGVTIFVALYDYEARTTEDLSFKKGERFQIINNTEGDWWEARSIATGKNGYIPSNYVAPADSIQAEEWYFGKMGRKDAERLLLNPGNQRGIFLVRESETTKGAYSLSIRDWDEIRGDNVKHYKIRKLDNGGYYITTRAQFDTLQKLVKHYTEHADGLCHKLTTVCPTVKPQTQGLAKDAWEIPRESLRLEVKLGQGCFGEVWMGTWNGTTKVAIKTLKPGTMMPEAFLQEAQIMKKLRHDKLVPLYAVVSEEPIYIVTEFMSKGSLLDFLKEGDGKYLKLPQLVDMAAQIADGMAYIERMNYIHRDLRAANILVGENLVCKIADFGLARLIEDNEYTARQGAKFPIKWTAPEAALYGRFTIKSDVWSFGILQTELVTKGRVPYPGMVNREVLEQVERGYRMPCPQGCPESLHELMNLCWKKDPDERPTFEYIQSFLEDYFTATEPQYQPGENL
Peroxisome proliferator-activated receptor alpha (Homo sapiens), sequence (Q07869 whole entry, looked up): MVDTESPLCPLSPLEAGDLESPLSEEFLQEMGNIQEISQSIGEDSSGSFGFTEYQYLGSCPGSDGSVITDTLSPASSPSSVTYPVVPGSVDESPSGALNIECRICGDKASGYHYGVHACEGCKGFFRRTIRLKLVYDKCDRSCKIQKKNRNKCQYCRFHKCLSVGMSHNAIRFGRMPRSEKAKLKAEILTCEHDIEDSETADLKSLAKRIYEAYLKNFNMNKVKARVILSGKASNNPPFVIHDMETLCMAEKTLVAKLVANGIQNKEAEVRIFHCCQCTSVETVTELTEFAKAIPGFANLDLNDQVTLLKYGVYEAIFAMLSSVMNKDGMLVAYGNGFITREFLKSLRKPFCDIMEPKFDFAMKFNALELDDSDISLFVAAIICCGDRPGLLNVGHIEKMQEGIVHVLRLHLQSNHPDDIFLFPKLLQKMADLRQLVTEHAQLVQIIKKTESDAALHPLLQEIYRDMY

With `CC(C)(C)c1onc(OCP(=O)(O)O)c1CC(N)C(=O)O` (stereo not drawn), the Potency entry in assay [1] was “inactive and 4.26 µM (active)”. For the same molecule, the outcome in assay [2], in assay [4], in [5], in assay [6] and in [7] was inactive. Besides, the Potency entry in assay [3] was “inactive”. Besides, the max response in assay [8] is 18.1% (inactive).
On to `CCCCCCCCCCCCCCCC(=O)NCCO`, for which the Potency entry in assay [1] and in [3] was “inactive” in each case. The call in [2], in assay [4], in assay [5], in assay [6] and in [7] was inactive.
In the case of `CC(C)(C)[C@]1(O)CCN2C[C@H]3c4ccccc4CCc4cccc(c43)[C@@H]2C1`, the Potency entry in assay [1] and in assay [3] was “inactive” each time. Moreover, the outcome in assay [2], in assay [4], in [5], in [6] and in assay [7] was inactive.
Regarding `CN1CCN(C2Cc3ccccc3Sc3ccc(Cl)cc32)CC1` (stereo not drawn), the Potency entry in [1] and in assay [3] was “inactive” each time. Besides, the outcome in assay [2], in assay [4], in [5], in assay [6] and in assay [7] was inactive.
For the molecule `CC1=C(CC(=O)O)c2cc(F)ccc2/C1=C\c1ccc(S(C)=O)cc1` (stereo not drawn), the Potency entry in assay [1] and in assay [3] was “inactive” each time. Also, the molecule was classed as inactive in assay [2], in assay [4], in assay [5], in assay [6] and in [7].
Turning to `CCCn1cnc2c1c(=O)n(CCCCC(C)=O)c(=O)n2C`, the Potency entry in [1] and in assay [3] was “inactive” each time. The call in assay [2], in assay [4], in assay [5], in [6] and in assay [7] was inactive. Further, in assay [8], the max response is -8.62% (inactive) and 26.7% (inactive).
Take `C[C@](N)(Cc1ccc(O)cc1)C(=O)O`: the Potency entry in [1] is “inactive”. Also, the result in assay [5], in [6] and in assay [7] was inactive. In addition, the max response in assay [8] was 18.5% (inactive) and 8.95% (inactive).
Regarding `CC(=O)OCC(=O)[C@@]1(O)CC[C@H]2[C@@H]3CCC4=CC(=O)CC[C@]4(C)[C@H]3C(=O)C[C@@]21C`, the Potency result in [1] and in assay [3] was “inactive” in each case. Moreover, the molecule was classed as inactive in assay [2], in assay [4], in assay [5], in assay [6] and in assay [7].
For `CCN(CC)CCNC(=O)c1cc(Cl)c(N)cc1OC`, the Potency result in assay [1] and in assay [3] was “inactive” each time. The molecule was called inactive in [2], in [4], in assay [5], in assay [6] and in [7]. The max response in assay [8] was -1.62% (inactive).
With `N=c1c[n+](N2CCOCC2)[n-]o1`, the Potency result in [1] and in [3] was “inactive” in each case. The molecule was called inactive in [2], in assay [4], in assay [5], in assay [6] and in assay [7]. Besides, the max response in [8] was 8.18% (inactive).
For the molecule `CNCC(O)c1ccc(O)c(O)c1` (stereo not drawn), the molecule was classed as inactive in assay [2], in assay [4], in [5], in assay [6] and in assay [7]. Further, the Potency entry in [3] is “inactive”.
As for `CCCc1c(OCCCCc2nn[nH]n2)ccc(C(C)=O)c1O`, the results for the max response in assay [9], in assay [11] and in assay [8] were 11.9% (inactive), 2.63% (inactive) and -10.5% (inactive), respectively. Besides, the outcome in assay [10] was inactive.
As to `CCN(CC)CCCC(C)Nc1c2ccc(Cl)cc2nc2ccc(OC)cc12` (stereo not drawn), the Potency result in assay [1] and in [3] was “inactive” in each case. For the same molecule, the molecule was classed as inactive in assay [2], in assay [4], in [5], in [6] and in [7]. Besides, the Potency in assay [8] was 3.16 µM (active) and 1 µM (active).
Turning to `CC(C(O)c1ccc(O)cc1)N1CCC(Cc2ccccc2)CC1` (stereo not drawn), the Potency entry in assay [1] and in assay [3] was “inactive” in each case. Further, the molecule was called inactive in [2], in [4], in [5], in assay [6] and in assay [7]. Also, the Potency in assay [8] was 2.82 µM (active).
As for `Nc1cc(=O)[nH]c(N)n1`, the Potency entry in assay [1] and in assay [3] was “inactive” in each case. Also, the molecule was classed as inactive in assay [2], in assay [4], in [5], in [6] and in assay [7]. In assay [8], the max response is -11.1% (inactive) and 4.42% (inactive).
Turning to `NC(=O)c1ncn([C@@H]2O[C@H](CO)[C@@H](O)[C@H]2O)c1N`, the call in [12] and in assay [13] was inactive. In addition, the max response in assay [8] was -0.312% (inactive) and 4.68% (inactive).
Consider `O=C1Nc2ccc(Cl)cc2[C@@](C#CC2CC2)(C(F)(F)F)O1`, for which the outcome in assay [12] and in assay [13] was inactive. Further, the max response in assay [8] was -21.2% (inactive).
In the case of `NC(N)=NCCC[C@H](N)C(=O)O`, the Potency result in assay [1] and in assay [3] was “inactive” throughout. Further, the molecule was classed as inactive in assay [2], in assay [4], in assay [5], in assay [6] and in [7].
For the molecule `OCCN1CCN(CCCN2c3ccccc3Sc3ccc(Cl)cc32)CC1`, the Potency entry in assay [1] and in assay [3] was “inactive” in each case. Further, the molecule was called inactive in [2], in assay [4], in assay [5], in [6] and in assay [7].
Turning to `CSc1ccc2c(c1)C(N1CCN(C)CC1)Cc1ccccc1S2` (stereo not drawn), the Potency result in [1] and in [3] was “inactive” each time. For the same molecule, the molecule was called inactive in assay [2], in assay [4], in assay [6] and in assay [7]. Besides, in assay [8], the Potency was 12.6 µM (active).
